Of roughly 7,900 targets only a part is listed; those with a hit were picked by preference. About 0.6% of all pairs of compound and target were hits. Values without a mark were called inactive.

Sequence of UniProt O75909 (O75909 whole entry, looked up): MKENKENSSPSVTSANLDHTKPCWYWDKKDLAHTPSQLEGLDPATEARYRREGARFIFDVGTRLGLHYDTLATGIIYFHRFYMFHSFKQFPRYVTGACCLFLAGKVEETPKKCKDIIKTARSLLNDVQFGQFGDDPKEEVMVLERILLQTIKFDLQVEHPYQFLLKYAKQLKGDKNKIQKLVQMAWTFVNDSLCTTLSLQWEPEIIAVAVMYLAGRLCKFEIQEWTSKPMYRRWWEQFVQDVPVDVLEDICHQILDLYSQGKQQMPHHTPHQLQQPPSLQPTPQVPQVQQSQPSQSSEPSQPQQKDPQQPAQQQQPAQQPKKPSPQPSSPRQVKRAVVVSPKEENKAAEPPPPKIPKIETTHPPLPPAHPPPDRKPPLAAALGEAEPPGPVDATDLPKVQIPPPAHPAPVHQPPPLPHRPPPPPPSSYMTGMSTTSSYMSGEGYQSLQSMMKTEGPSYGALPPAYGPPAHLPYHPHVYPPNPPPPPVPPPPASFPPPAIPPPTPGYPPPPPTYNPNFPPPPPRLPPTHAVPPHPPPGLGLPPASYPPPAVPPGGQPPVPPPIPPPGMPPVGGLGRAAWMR
Sequence of UniProt P51798 (P51798 whole entry, looked up): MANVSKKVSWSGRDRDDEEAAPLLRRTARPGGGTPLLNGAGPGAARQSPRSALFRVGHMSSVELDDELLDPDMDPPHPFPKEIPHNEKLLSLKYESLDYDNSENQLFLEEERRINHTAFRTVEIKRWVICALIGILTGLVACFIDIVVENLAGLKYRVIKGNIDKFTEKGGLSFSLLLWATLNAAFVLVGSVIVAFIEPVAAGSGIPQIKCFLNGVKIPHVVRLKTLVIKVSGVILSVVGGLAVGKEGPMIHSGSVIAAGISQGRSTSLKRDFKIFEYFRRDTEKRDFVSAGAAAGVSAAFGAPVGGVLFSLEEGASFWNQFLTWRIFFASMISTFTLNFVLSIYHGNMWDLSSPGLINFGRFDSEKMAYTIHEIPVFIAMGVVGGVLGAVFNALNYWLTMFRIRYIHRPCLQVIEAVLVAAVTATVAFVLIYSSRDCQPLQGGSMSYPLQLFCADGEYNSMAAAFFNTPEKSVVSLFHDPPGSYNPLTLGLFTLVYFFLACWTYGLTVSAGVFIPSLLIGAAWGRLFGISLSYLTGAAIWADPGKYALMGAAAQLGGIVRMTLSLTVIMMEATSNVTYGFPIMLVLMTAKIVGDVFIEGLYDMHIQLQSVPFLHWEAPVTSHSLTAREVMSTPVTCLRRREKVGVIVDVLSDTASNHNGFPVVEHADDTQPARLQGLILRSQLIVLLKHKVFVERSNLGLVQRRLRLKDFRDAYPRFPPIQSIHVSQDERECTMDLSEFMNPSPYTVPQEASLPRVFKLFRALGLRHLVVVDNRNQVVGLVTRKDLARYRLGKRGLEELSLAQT
Sequence of UniProt O95628 (O95628 whole entry, looked up): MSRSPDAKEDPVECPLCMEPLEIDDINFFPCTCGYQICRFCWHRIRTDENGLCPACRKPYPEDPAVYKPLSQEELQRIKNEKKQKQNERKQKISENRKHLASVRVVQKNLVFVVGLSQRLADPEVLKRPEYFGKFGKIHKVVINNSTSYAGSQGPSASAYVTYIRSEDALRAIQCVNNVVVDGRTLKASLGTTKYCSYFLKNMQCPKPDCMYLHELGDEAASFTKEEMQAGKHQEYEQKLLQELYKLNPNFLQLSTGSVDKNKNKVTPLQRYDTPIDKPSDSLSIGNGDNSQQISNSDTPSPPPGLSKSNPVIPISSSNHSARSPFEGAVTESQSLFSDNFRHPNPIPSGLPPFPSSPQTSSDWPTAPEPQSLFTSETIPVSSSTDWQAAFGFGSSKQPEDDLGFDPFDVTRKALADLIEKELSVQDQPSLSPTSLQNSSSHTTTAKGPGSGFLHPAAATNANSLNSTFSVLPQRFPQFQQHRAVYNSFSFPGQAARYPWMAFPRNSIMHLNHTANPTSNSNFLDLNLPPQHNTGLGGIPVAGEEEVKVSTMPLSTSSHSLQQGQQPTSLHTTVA
Sequence of UniProt Q96SZ6 (Q96SZ6 whole entry, looked up): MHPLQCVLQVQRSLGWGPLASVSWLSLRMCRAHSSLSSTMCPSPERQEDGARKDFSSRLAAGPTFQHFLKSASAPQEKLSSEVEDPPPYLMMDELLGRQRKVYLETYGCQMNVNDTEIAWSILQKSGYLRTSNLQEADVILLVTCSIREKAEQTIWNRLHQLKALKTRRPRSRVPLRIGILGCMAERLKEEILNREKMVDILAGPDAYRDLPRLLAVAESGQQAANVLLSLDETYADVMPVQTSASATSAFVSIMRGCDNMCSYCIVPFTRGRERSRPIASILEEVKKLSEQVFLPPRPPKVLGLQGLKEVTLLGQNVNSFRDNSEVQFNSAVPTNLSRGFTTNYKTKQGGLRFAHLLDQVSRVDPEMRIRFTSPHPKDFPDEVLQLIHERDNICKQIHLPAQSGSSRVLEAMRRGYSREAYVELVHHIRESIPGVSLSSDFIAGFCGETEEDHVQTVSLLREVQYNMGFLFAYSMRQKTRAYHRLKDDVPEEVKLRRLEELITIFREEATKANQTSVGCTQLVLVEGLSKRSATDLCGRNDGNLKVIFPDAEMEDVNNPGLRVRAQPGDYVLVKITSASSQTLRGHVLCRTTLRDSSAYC
Sequence of UniProt O15234 (O15234 whole entry, looked up): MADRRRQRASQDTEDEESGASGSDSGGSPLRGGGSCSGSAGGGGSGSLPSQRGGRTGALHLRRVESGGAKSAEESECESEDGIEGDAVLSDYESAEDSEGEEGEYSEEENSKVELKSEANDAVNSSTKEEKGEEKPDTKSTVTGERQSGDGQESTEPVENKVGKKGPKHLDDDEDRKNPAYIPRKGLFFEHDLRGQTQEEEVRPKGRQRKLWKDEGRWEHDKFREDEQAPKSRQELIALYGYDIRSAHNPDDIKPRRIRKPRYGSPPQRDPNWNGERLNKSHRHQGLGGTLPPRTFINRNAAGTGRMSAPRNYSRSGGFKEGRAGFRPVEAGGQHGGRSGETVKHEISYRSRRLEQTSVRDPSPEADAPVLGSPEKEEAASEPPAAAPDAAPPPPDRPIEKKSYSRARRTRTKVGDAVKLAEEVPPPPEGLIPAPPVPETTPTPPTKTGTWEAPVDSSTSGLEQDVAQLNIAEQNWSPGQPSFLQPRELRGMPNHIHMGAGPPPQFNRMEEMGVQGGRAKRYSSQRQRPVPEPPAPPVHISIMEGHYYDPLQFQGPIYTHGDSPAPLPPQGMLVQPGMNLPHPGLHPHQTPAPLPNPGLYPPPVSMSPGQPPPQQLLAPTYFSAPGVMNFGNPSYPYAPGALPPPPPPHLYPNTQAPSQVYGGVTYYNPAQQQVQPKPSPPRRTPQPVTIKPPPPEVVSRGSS
Sequence of UniProt P46108 (P46108 whole entry, looked up): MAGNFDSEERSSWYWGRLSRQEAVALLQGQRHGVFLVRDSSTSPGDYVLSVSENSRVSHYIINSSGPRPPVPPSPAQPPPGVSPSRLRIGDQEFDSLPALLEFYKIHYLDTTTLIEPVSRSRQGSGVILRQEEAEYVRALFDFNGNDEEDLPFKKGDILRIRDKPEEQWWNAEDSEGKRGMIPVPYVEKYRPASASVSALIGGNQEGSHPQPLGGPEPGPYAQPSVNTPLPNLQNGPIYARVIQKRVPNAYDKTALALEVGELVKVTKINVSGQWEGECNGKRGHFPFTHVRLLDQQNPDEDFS
Sequence of UniProt Q8N1A6 (Q8N1A6 whole entry, looked up): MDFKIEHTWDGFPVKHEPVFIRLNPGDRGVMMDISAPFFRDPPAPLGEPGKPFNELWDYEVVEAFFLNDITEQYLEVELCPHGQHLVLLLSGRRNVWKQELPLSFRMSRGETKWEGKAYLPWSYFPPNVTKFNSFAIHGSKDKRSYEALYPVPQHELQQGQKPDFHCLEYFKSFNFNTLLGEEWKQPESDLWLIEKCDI
Sequence of UniProt Q5RI15 (Q5RI15 whole entry, looked up): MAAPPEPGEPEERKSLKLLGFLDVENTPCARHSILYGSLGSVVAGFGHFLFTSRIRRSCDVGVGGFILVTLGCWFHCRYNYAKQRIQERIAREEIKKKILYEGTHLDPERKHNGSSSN
Sequence of UniProt Q92828 (Q92828 whole entry, looked up): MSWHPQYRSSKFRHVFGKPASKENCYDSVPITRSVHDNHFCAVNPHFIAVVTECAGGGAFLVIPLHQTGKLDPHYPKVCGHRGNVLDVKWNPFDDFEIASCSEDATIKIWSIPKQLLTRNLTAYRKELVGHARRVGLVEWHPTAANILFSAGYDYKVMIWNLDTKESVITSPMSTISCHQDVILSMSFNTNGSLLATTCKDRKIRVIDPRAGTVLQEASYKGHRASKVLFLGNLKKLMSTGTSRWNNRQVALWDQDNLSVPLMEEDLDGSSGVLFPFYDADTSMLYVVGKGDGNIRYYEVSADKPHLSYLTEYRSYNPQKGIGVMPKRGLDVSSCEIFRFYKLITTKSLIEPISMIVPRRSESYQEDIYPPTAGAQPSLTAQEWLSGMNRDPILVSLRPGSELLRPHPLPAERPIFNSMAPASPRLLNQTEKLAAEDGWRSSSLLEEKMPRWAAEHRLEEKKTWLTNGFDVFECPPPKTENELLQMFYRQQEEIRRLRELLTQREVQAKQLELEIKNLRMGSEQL
Sequence of UniProt P19784 (P19784 whole entry, looked up): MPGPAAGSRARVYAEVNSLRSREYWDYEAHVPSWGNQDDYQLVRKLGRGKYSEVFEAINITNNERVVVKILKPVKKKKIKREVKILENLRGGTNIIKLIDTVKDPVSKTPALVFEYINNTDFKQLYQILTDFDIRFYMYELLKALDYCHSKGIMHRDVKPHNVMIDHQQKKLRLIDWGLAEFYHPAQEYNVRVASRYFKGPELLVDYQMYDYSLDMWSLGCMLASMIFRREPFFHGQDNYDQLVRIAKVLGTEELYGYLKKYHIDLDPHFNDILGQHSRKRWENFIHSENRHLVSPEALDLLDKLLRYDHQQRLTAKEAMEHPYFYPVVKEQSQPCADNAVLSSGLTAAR

Compound in this assay: Cc1sc2c(c1C)C(c1ccc(Cl)cc1)=N[C@@H](CC(=O)OC(C)(C)C)c1nnc(C)n1-2
Put plainly: log2 fold change, soluble protein after heating vs DMSO (PISA); higher = thermal stabilisation; K562 cells, 10 uM, 30 min; active = over 0.2 and 3.5 SD of the protein, either way, in both replicates (recomputed). The method, boiled down:
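For each measurement, 10 μM compound was applied for 30 min to K562 cells at 2×10^6 cells/mL. Aliquots were heated for 3 min across 48°C-58°C, pooled, and extracted in PBS with 0.5% NP-40 at 4°C; the supernatant after 21,000xg for 90 min was soluble protein. This was quantified by TMTpro 16plex LC-MS/MS with channel sums equalised, and thermal stability was reported relative to control samples from duplicates, on a log2 fold-change scale.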
With CDC42BPB (UniProt Q9Y5S2), the log2 fold change was 0.025.

Turning to CASC3 (UniProt O15234), the log2 fold change is 0.244.

Consider CCNB1 (UniProt P14635), for which the log2 fold change is -0.007.

On to CCAR2 isoform 2 (UniProt Q8N163), for which the log2 fold change was -0.089.

Turning to COX20 isoform 2 (UniProt Q5RI15), the log2 fold change was -0.022.

As to CLCN7 (UniProt P51798), the log2 fold change was 0.024.

Regarding CDK5RAP1 (UniProt Q96SZ6), the log2 fold change was 0.028.

Turning to COPS3 (UniProt Q9UNS2), the log2 fold change is -0.007.

In the case of CPT1A (UniProt P50416), the log2 fold change is -0.022.

On to CCNK isoform 4 (UniProt O75909), for which the log2 fold change is 0.103.

For the target CORO2A (UniProt Q92828), the log2 fold change was 0.045.

Consider CSNK2B (UniProt P67870), for which the log2 fold change was -0.028.

For the target CNOT1 (UniProt A5YKK6), the log2 fold change was -0.017.

For the target CRLF3 (UniProt Q8IUI8), the log2 fold change was 0.088.

For the target CTBS (UniProt Q01459), the log2 fold change was -0.019.

Take CDK5RAP3 isoform 4 (UniProt Q96JB5): the log2 fold change is 0.

Take CSNK2A2 (UniProt P19784): the log2 fold change is 0.028.

Regarding CHERP (UniProt Q8IWX8), the log2 fold change was 0.101.

For CRK (UniProt P46108), the log2 fold change is 0.028.

On to CNOT4 isoform 6 (UniProt O95628), for which the log2 fold change was -0.01.

For CHEK1 (UniProt O14757), the log2 fold change was 0.025.

For the target C4orf33 (UniProt Q8N1A6), the log2 fold change is 0.024.

The values above are taken from the supplement of paper PMC10849652.
